# KCNQ2 enhance: potentiators of rat KCNQ2 potassium channel; CHO-K1 KCNQ2, FluxOR thallium flux fluorescence; stronger effect = higher value; AID 2239; 310,000 compounds, 0.54% hits; B-score at 10 µM;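 active means fluorescence ratio B-score at least 3 SD of library B-scores, with initial fluorescence B-score within 3 of them, cut at about 5.3 in these data; same plate scores as AID 2156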;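 further: B-score of peak minus minimum over baseline fluorescence ratio after K+ and Tl+ stimulus; positive B-score means potentiation of KCNQ2 with more thallium influx and brighter signal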
# KCNQ2 inh: blocks the rat KCNQ2 potassium channel; O88943; CHO-K1 KCNQ2, FluxOR thallium flux, 20 min; stronger effect = lower value; B-score at 10 µM; AID 2156; 310,000 compounds, 1.1% hits;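 active means fluorescence ratio B-score at most minus 3 library SDs, with starting brightness B-score within 2 library SDs, cut at about -5.5 in these data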
# KCNQ2 inh conf: confirmation of rat KCNQ2 potassium channel inhibitors; shares compounds with KCNQ2 inh; KCNQ2-expressing cells, thallium flux, inhibition; stronger effect = lower value; activity change, negative = inhibition, % at 10 µM; 1,000 compounds, 57% hits;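 further: 0% = vehicle wells and values are ratio percent relative to vehicle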
# KCNQ1 spec: selectivity of KCNQ2 inhibitors against human KCNQ1 | shares compounds with KCNQ2 inh | KCNQ1-expressing cells, FluxOR thallium flux fluorescence; stronger effect = lower value | activity change, negative = inhibition, % at 10 µM | 1,000 compounds, 15% hits;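 active means activity change at least 3 SD of negative controls below their mean in both duplicate wells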;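 further: CHO cells stably transfected with KCNQ1 and depolarized by potassium stimulus; peak minus minimum fluorescence over baseline after thallium addition; 0% = vehicle negative control and -100% = blank without thallium stimulus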
# Target sequence (P51787 whole entry, looked up): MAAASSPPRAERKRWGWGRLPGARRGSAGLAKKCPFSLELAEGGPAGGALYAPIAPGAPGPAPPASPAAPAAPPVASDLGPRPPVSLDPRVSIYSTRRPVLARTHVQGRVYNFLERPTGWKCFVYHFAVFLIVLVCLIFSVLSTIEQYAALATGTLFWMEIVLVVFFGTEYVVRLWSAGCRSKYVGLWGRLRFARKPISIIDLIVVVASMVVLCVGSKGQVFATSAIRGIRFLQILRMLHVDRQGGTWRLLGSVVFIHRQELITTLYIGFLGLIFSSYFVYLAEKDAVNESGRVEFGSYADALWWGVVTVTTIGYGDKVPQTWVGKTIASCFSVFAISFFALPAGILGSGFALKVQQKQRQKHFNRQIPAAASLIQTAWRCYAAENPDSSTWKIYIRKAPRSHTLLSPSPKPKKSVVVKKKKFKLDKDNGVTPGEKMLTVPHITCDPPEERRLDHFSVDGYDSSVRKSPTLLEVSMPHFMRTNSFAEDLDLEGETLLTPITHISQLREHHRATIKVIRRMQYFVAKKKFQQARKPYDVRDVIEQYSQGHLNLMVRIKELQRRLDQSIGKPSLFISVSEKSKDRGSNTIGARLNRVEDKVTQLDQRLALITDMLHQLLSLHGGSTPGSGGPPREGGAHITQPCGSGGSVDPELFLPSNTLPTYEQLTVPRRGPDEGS
# CHO parental ctr: KCNQ2 inhibitor counter-screen hit in parental CHO cells | shares compounds with KCNQ2 inh | thallium flux counter-screen; stronger effect = lower value | activity change, % at 10 µM | 1,000 compounds, 14% hits;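 further: 0% = vehicle negative controls with stimulus buffer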
# KCNQ2 patch conf: confirmation of rat KCNQ2 potassium channel inhibitors | shares compounds with KCNQ2 inh | KCNQ2-expressing cells, automated patch clamp current | calls only at 10 µM | 550 compounds, 49% hits | AID 588531
# * hit, by the source's call; i = inactive; x = no result shown; + = active, no number. In the library only some 1.6% were active in any assay of this set; here they are far more common. Unless noted, how the calls were made is not given here.
SMILES,KCNQ2 enhance,KCNQ2 inh,others
CC(=O)O[C@@H]1[C@H]2CC[C@@H]3[C@]1(C[C@@H](OC(C)=O)[C@@]1(O)C([C@@H]4O[C@@H]4C1(C)C)[C@]3(C)O)C[C@@]2(C)O (some centres not stated),x,i,
O=P(Nc1ccccc1)(Nc1ccccc1)Oc1cccc(Cl)c1,-7.7,-7.7*,KCNQ2 inh conf=i;KCNQ1 spec=i;CHO parental ctr=i
CCOC(=O)c1c(/N=C/C2C(=O)NC(=O)NC2=O)sc2c1CCC2,0.38,i,
CCCC1(CCC)C(=O)NC(=NCc2ccccc2)NC1=O,-10,-10*,KCNQ2 inh conf=-36%*;KCNQ1 spec=i;CHO parental ctr=i;KCNQ2 patch conf=+
O=P1(NCCCn2cc[n+](Cc3nc4ccccc4[nH]3)c2)C=C(c2ccccc2)OC(c2ccccc2)=C1,x,i,
CN1CCC(N(C)c2nc(-c3ccc([N+](=O)[O-])cc3)nc3ccccc23)CC1,-6,-6*,
COc1cc(CN2CC3CC(C2)c2cccc(=O)n2C3)cc(OC)c1OC (configuration not stated),0.5,i,
Cc1ccc(C)c(OCc2cc(C(=O)N3C[C@H]4C[C@@H](C3)c3cccc(=O)n3C4)no2)c1,1.4,i,
COc1cc(CN2CCCC(C(=O)c3sccc3C)C2)cc(OC)c1O (configuration not stated),0.28,i,
CC(C)c1ccccc1OCC(=O)N1CCCN(C)CC1,x,i,
Cc1ccc(C2C(=O)NC(=O)NC2=O)cc1,x,i,
Cc1ccc(NP(=O)(Nc2ccc(C)cc2)Oc2ccccc2)cc1,-7.1,-7.1*,KCNQ2 inh conf=-31%*;KCNQ1 spec=i;CHO parental ctr=i;KCNQ2 patch conf=+
Cc1cc(C)n(-c2ccc(NN=C(C#N)C#N)cc2)n1,x,i,
CC(C)n1c(=O)c(C=Nc2cccc([N+](=O)[O-])c2)c(O)n(CCc2ccccc2)c1=O,-6.7,-6.7*,
FC(F)(F)c1ccc2c(c1)N(CCCN1CCN(CCCl)CC1)c1ccccc1S2,-7,-7*,KCNQ2 inh conf=-32%*;KCNQ1 spec=i;CHO parental ctr=i;KCNQ2 patch conf=i
COc1cccc(-n2c(/C=C/c3ccc(O)c(O)c3)nc3ccccc3c2=O)c1,-6.9,-6.9*,KCNQ2 inh conf=-28%*;KCNQ1 spec=i;CHO parental ctr=i;KCNQ2 patch conf=i
O=c1cccc2n1C[C@@H]1C[C@@H]2CN(CC(O)c2ccc([N+](=O)[O-])cc2)C1 (some centres not stated),x,i,
CCc1ccc(CNCCc2ccc(F)cc2)cc1,x,i,
Cc1ccc(Oc2cc(NN3CCCCC3)c([N+](=O)[O-])cc2[N+](=O)[O-])c([N+](=O)[O-])c1,x,i,
CCc1ccc(NC(=O)CN2CC(c3ccccc3)CC2=O)cc1 (configuration not stated),x,i,
CCCCn1c(=O)c(C(=O)NC(C)c2ccccc2)c(O)c2ccccc21 (configuration not stated),-12,-12*,KCNQ2 inh conf=i;KCNQ1 spec=i;CHO parental ctr=i
O=C([O-])c1ccc(-[n+]2c(-c3ccccc3)cc(-c3ccccc3)cc2-c2ccccc2)cc1,x,i,
CN(C)[C@@H]1C(=O)C(C(N)=O)=C(O)[C@@]2(O)C(=O)C3=C(O)c4c(O)cccc4[C@@](C)(O)C3[C@H](O)C12 (some centres not stated),x,i,
O=P(Nc1ccccc1)(Nc1ccccc1)Oc1ccc(Cl)cc1,-9.7,-9.7*,KCNQ2 inh conf=i;KCNQ1 spec=i;CHO parental ctr=i
Cc1ccc2cc(CNCCc3ccccc3C)c(=O)[nH]c2c1,1.1,i,
SMILES,KCNQ2 enhance,KCNQ2 inh,others
CC(C)[C@H]1C(=O)O[C@@H]2CCN3CC=C(COC(=O)[C@](C)(O)[C@]1(C)O)[C@H]23,x,i,
CNP(=O)(Oc1ccccc1)OC12CC3CC(CC(C3)C1)C2 (configuration not stated),x,i,
CN(C)C(=S)SSC(=S)N(C)C,-10,-10*,KCNQ2 inh conf=i;KCNQ1 spec=i;CHO parental ctr=i
CCC(=Nc1ccccc1N)c1c(O)[nH]c(=O)[nH]c1=O,1.1,i,
COC(=O)C1=C(c2cccc(OC)c2OC)C[C@@H]2CC[C@H]1N2C(=O)N1CCC(C)CC1,0.12,i,
CC(C)CCOP(N)(=O)Oc1ccccc1Cl (configuration not stated),x,i,
CCCCCSc1cc(O)c(C(CNC)C(C)C)cc1OC (configuration not stated),0.41,i,
Cc1nn(Cc2ccccc2)c(C)c1C(=O)NC1CCCc2ccccc21 (configuration not stated),x,i,
CCC(C)C(=O)N[C@@H](c1ccccc1)[C@@H](O)C(=O)O[C@H]1C[C@@]2(O)[C@@H](OC(=O)c3ccccc3)C3[C@](C)(C(=O)[C@H](OC(C)=O)C(=C1C)C2(C)C)[C@@H](O)C[C@H]1OC[C@@]31OC(C)=O (some centres not stated),x,i,
O=C(O)Cn1cc(C(=O)c2ccccc2F)c2ccccc21,x,i,
Clc1ccc(COC(Cn2ccnc2)c2ccc(Cl)cc2Cl)c(Cl)c1 (configuration not stated),-7.3,-7.3*,KCNQ2 inh conf=-38%*;KCNQ1 spec=-42%*;CHO parental ctr=-34%*;KCNQ2 patch conf=i
O=c1c2ccccc2nc(CNCC2CCCO2)n1-c1ccc(F)cc1 (configuration not stated),x,i,
CCC(C#N)(CC)P(=S)(c1ccccc1)c1ccccc1,-8.6,-8.6*,KCNQ2 inh conf=i;KCNQ1 spec=i;CHO parental ctr=i
COc1ccc(NC(c2ccccc2)P(=O)(Oc2ccccc2)Oc2ccccc2)cc1 (configuration not stated),-7,-7*,KCNQ2 inh conf=-31%*;KCNQ1 spec=i;CHO parental ctr=i;KCNQ2 patch conf=+
CCC1(CC)C(=O)N(Cc2ccccc2)C(=O)N(Cc2ccccc2)C1=O,-8.2,-8.2*,KCNQ2 inh conf=i;KCNQ1 spec=i;CHO parental ctr=i
CCC(=O)c1cn(Cc2ccccc2)c2ccccc12,2.1,i,
Oc1ccccc1CN(CCc1ccccc1)Cc1ccccc1,-6,-6*,
CCCC1(CCC)C(=O)NC(=Nc2ccccc2)NC1=O,1.3,i,
O=[N+]([O-])NC1=NCCN1Cc1ccc(Cl)nc1,1.4,i,
CCN(CC)c1ccc(CC2C(=O)N(C)C(=O)N(C)C2=O)cc1,x,i,
CC1(C)C2CC=C(CN3CCOCC3)C1C2 (configuration not stated),0.82,i,
Cc1nc2ccccc2c(=O)n1-c1cc(F)ccc1F,x,i,
COc1ccccc1N1CCN(Cc2ccc(SC)cc2)CC1,0.84,i,
CCOC(=O)c1c(NC(NC(=O)CF)C(Cl)(Cl)Cl)sc2c1CCCC2 (configuration not stated),-8.4,-8.4*,KCNQ2 inh conf=-29%*;KCNQ1 spec=i;CHO parental ctr=i;KCNQ2 patch conf=i
O=C(Nc1cccc2ccccc12)c1nn(C23CC4CC(CC(C4)C2)C3)cc1Br,-8,-8*,KCNQ2 inh conf=-26%*;KCNQ1 spec=i;CHO parental ctr=i;KCNQ2 patch conf=i
CCOC(=O)C1=C(N)OC2=C(C(=O)CCC2)[C@]12C(=O)N(CC(N)=O)c1ccccc12,0.04,i,

# Assay outcomes deposited in PubChem by Johns Hopkins Ion Channel Center.
